Measurements published in PubChem BioAssay AID686952 (The Scripps Research Institute Molecular Screening Center, 2013).
Hit rate of the full screen: of about 3,200 compounds, about 2,600 (81%) were called active. So high a share suggests a set chosen from earlier hits. These entries were drawn from the full list. Values without a mark were called inactive.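 Rule for the calls: active = activation above the all-compound mean plus 3 SD, ignoring values outside control-based bounds (cut at about 4.8% in these data); inactive = the rest.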

Assay: EDANS-DABCYL substrate optical interference, artefact control for kallikrein-7 zymogen activator project, biochemical, fluorescence intensity, high throughput (AID 686952);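 note: value is the 4 h activation minus the activation read at time zero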
Settings: no enzyme, 4 h, at 7 µM, stronger effect = higher value, solvent 0%, active enzyme control 100%

Row | SMILES | activation
1 | CCN(CC)CCCC(C)n1c2nc(=O)[nH]c(=O)c-2nc2cc(Cl)ccc21 (stereo not drawn) | 69.7% (active)
2 | COc1ccc(C2=CC(c3cccc(OC)c3)n3nnnc3N2)cc1 (stereo not drawn) | -27.9%
3 | COc1ccc2oc(=O)c(C(=O)N3CCCC3)cc2c1 | 23.6% (active)
4 | COCc1cc(=O)[nH]c2cc(NC(=O)C(F)(F)F)c(C)cc12 | 232% (active)
5 | Cc1ccc2nc3c(cc(C(=O)NCCc4ccccc4)c(=N)n3CC3CCCO3)c(=O)n2c1 (stereo not drawn) | -37.3%
6 | CCOC(OCC)c1ccc(/C=C\c2nccc(N)n2)cc1 | -13.8%
7 | Cc1nc2ccc(N)nc2nc1C | 59.7% (active)
8 | CCNC(=S)Nc1ccc2c(c1)c(=O)n(C)n2Cc1ccc(Cl)cc1 | -1.33%
9 | O=c1c(-c2ccccc2)coc2c(CN3CCOCC3)c(O)ccc12 | 15.3% (active)
10 | c1ccc(-c2cn3cccnc3n2)cc1 | 72.3% (active)
11 | CCN1CCc2c(C#N)c(NCc3ccccc3)nc(NCCO)c2C1 | 28.7% (active)
12 | COCC(C)OC(=O)c1c(N)n(CCCN2CCOCC2)c2nc3ccccc3nc12 (stereo not drawn) | 19% (active)
13 | Cc1c(C)c2c(OCC(=O)N[C@@H](C(=O)O)c3ccccc3)cc3c(c2oc1=O)CCC(C)(C)O3 | 49.4% (active)
14 | COCCN(CCOC)c1nc(N)c2c(N)nc3c(c2c1C#N)CC(=O)N3Cc1ccc(Cl)cc1 | -34.7%
15 | COc1ccc(-c2cc(C(=O)n3cnc4ccccc43)c3ccccc3n2)cc1 | 53.3% (active)
16 | CC(=O)Nc1ccc(S(=O)(=O)NCC(=O)OCc2cc(=O)oc3ccc4ccccc4c23)cc1 | 209% (active)
17 | CCOc1c2ccc(C(=O)NCc3ccc4c(c3)OCO4)cc2nn1C | 4.67% (active)
18 | CCOC(=O)c1[nH]c2ccc(OC)cc2c1NC(=O)CCN1CCN(Cc2ccccc2)CC1 | -3.59%
19 | CCc1ccc(-c2cc(C(=O)NCc3ccco3)c3ccccc3n2)s1 | 73.9% (active)
20 | COc1ccc2nc(Nc3nc4cc5c(cc4s3)OCCO5)sc2c1 | -11.5%
21 | O=C(Oc1c(-c2ccco2)oc2ccccc2c1=O)c1cccnc1 | 18.8% (active)
22 | CC(=O)Nc1nc2ncccn2c1-c1ccc(C(F)(F)F)cc1 | 41.3% (active)
23 | COc1cc2c(cc1OC)C(C(C)C)=NC(C)(C)C2 | 72.2% (active)
24 | COCCCn1c(-c2cccs2)nc2nc3ccccc3nc21 | 24.8% (active)
25 | CC1(C)CN(c2ccc(-c3ccnc4ncnn34)cc2)C1=O | 68.4% (active)
26 | COc1cc(/C=C/C(=O)Nc2ccc(OC)c(S(=O)(=O)N3CCOCC3)c2)ccc1OCC#N | 93.1% (active)

Row | SMILES | activation
27 | Cc1coc2c1c(C)cc1oc(=O)c(CC(=O)NCC(=O)N[C@H](C(=O)O)C(C)C)c(C)c12 | 34.8% (active)
28 | CCN1CCN(C(=O)c2cc3cc4ccc(OC)cc4nc3s2)CC1 | -12.4%
29 | COc1ccc2c(c1)CCc1cn3ncc(C#N)c3nc1-2 | -65.2%
30 | CN1c2ccccc2-c2nc3ccccc3n2C1c1ccco1 (stereo not drawn) | 11.9% (active)
31 | O=C(O)c1cccnc1Sc1ncnc2sc3c(c12)CCC3 | 15.9% (active)
32 | COC(=O)Cc1nc2c(N)nc(N)nc2[nH]c1=O | 16.8% (active)
33 | O=C1NC(c2cccc(Cl)c2)Nc2ccccc21 (stereo not drawn) | 18.9% (active)
34 | CN1CCCc2cc(C#N)c(=O)[nH]c21 | 38.1% (active)
35 | CC(C)(C)Nc1c(-c2cccs2)nc2ccccn12 | -64.5%
36 | Oc1ccc2ccc3cccc[n+]3c2c1 | 38.2% (active)
37 | Cc1nn(-c2ccccc2)c(C)c1NC(=O)COC(=O)c1cc(Cl)ccc1O | 23.3% (active)
38 | Cc1cc(C)c(C#N)c(SCC(=O)NN2CC(=O)N(c3ccccc3F)CC2=O)n1 | 58.1% (active)
39 | COc1cc(/C=N\NC(=O)c2nonc2N)c(OC)cc1Br | 74% (active)
40 | CC(=O)Nc1nc(C)c(-c2csc(Nc3ccc(S(N)(=O)=O)cc3)n2)s1 | 46.5% (active)
41 | CC(=O)Nc1ccc(-c2cn3cccnc3n2)cc1 | 73.5% (active)
42 | C[C@@H]1C(c2ccc(F)cc2)=NN(c2ccc(Br)cc2)[C@H]1C(=O)N1CCOC1=O | 26.5% (active)
43 | Cc1cc(=O)oc2c3c(cc(OCC(=O)NCCC(=O)N[C@@H](C)C(=O)O)c12)OC(C)(C)CC3 | 65.1% (active)
44 | O=C(Nc1nncs1)c1ccccc1NS(=O)(=O)c1cccs1 | 38.3% (active)
45 | Cc1ccc(-c2nn(-c3ccccc3)cc2/C=C/C(=O)Nc2cccc(S(N)(=O)=O)c2)cc1 | 251% (active)
46 | CCCCCn1c(=O)c(C(=O)OCC)c(Cl)c2ccccc21 | -2.49%
47 | Nc1ccccc1-c1nc2ccncc2[nH]1 | 5.73% (active)
48 | COC(=O)c1ccc(C2C3=C(Nc4nnnn42)c2ccccc2OC3)cc1 (stereo not drawn) | 4.8% (active)
49 | COc1cc2c(cc1OC)CC1(CCCCC1)N=C2 | 44.6% (active)
50 | C/C(=C\c1ccccc1)C1NC(=O)c2c(sc3c2CCCC3)N1 (stereo not drawn) | 14.5% (active)
51 | Nc1ccc2nn(-c3ccc(Cl)cc3)nc2c1 | 62.1% (active)
52 | CCc1nc(Nc2ccc(NC(C)=O)cc2)c2oc3ccccc3c2n1 | 218% (active)

Row | SMILES | activation
53 | CC1CCCN(C(=O)c2cc(-c3ccco3)nc3ccccc23)C1 (stereo not drawn) | 35.5% (active)
54 | CN(CCc1ccccn1)S(=O)(=O)c1ccc2c3c(cccc13)C(=O)N2 | 71.8% (active)
55 | CC(C)=NN1C(=O)c2ccccc2NC1(C)C | 24.5% (active)
56 | CC1CC(C)CN(S(=O)(=O)c2cccc(C(=O)N3C(=O)c4cccc(N)c4C3=O)c2)C1 (stereo not drawn) | 228% (active)
57 | CNc1cncc(-c2cccc(C(=O)N3CCOCC3)c2)n1 | 37.5% (active)
58 | CC(C)(C)C(=O)Nc1ccc(-c2cn3cccnc3n2)cc1 | 80.3% (active)
59 | Cc1cccn2c(=O)c3cc(C(=O)NCCN4CCOCC4)c(=N)n(Cc4cccnc4)c3nc12 | 18.1% (active)
60 | Cc1cc(N2CCOCC2)nc2ccc(NC(=S)N3CCN(Cc4ccccc4)CC3)cc12 | 12.7% (active)
61 | CCCCc1cc(=O)oc2cc(C)cc(OCc3nn[nH]n3)c12 | 29.5% (active)
62 | Cc1cc(=O)oc2c3c(cc(OCC(=O)N[C@H](C(=O)O)c4ccccc4)c12)OC(C)(C)CC3 | 49.3% (active)
63 | CN(C(=O)COc1ccccc1)c1nnc(-c2ccncc2)s1 | 107% (active)
64 | Clc1ccc(-c2cccc3nccn23)cc1 | 11.3% (active)
65 | Cc1cccn2c(=O)c3cc(C#N)c(=NC(=O)c4cccnc4)n(CC4CCCO4)c3nc12 (stereo not drawn) | -72.9%
66 | C=CCn1c(N)c(S(=O)(=O)c2cccs2)c2nc3ccccc3nc21 | -4.5%
67 | O=c1oc2cc(O)ccc2cc1-c1ccc(F)cc1 | 80.8% (active)
68 | COc1nc(N=C(N)N)nc2c(C)cccc12 | 20.6% (active)
69 | Cc1ccsc1-c1cc(C(=O)O)c2c(ccc3ccccc32)n1 | 21.4% (active)
70 | COc1ccc(CNC(=O)COC(=O)C2=Cc3ccccc3OC2)cc1 | 11.3% (active)
71 | COCc1cc(=O)oc2cc(NS(=O)(=O)c3ccc(C)cc3)ccc12 | 70.4% (active)
72 | COC(=O)c1cnn2c(C(F)(F)F)cc(-c3ccco3)nc12 | 35.9% (active)
73 | CC1(C)CC(=O)c2cc(OCC(=O)NCC3CCCO3)ccc2O1 (stereo not drawn) | 57.9% (active)
74 | CCCN(CC(=O)NC(=O)NC1CCCCC1)CC(=O)Nc1cc(Cl)ccc1Cl | 4.93% (active)
75 | CC(C)Cc1nc(Nc2ccc(S(=O)(=O)N3CCCC3)cc2)c2nnn(Cc3ccccc3)c2n1 | 38.6% (active)
76 | CC1(C)Oc2ccc3ccc(=O)oc3c2/C(=N/O)C1=O | 84.6% (active)
77 | Cc1nc2ccccc2cc1O | 4.33% (active)
78 | Cc1c(C)c2c(OCC(=O)NCCCO)cc3c(c2oc1=O)CCC(C)(C)O3 | 55.7% (active)
